CYP2C19 inhib = inhibitors of human CYP2C19; P33261; CYP2C19 Supersomes, luciferin-H EGE luminescence, 30 min; inhibition, % at 5 µM; 96,000 tested, 21% active; AID 778;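 active = CYP2C19 inhibition above a set limit at 5 µM in the primary screen, cut at about 50% in these data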
Target sequence (P33261 whole entry, looked up): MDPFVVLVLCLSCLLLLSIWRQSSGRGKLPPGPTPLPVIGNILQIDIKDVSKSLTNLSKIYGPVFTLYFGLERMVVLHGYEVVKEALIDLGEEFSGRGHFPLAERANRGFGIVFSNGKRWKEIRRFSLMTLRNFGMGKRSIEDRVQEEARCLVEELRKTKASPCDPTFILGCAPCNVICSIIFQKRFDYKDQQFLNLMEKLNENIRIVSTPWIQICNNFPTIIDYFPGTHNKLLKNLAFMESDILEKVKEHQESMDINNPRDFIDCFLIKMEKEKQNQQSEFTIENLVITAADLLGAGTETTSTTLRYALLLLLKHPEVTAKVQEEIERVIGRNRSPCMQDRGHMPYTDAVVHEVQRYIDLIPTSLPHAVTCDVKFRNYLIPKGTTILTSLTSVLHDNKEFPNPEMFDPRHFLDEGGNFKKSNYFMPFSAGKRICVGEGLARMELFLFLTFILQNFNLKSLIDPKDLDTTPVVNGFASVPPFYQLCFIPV
PostGolgi yeast = growth inhibition of a yeast mutant, post-Golgi transport screen; post-Golgi transport phenotypic cell assay; inhibition, % at 10 µM; 98,000 tested, 0.9% active;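 also: yeast cells grown in 1536-well plates; yeast grown about 18 h at 30C before absorbance read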
CYP2C9 inhib = blocks human cytochrome P450 2C9; P11712; CYP2C9 Supersomes, luciferin-H conversion, luminescence; inhibition, % at 5 µM; 96,000 tested, 20% active;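 active = blocking of liver enzyme CYP2C9 beyond about 50% at 5 µM, limit read from the data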
CYP2C9 act = activators of human CYP2C9. recombinant CYP2C9, luciferin-H conversion, luminescence; active compounds read high; factor 1 = untreated enzyme, 0 = blocked. activation factor at 5 µM. 96,000 tested, 1.4% active;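 active = activation factor of 2 or more for CYP2C9 at a 5 µM dose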
CYP2C19 activ = increases human CYP2C19 enzyme activity | P33261 | recombinant CYP2C19, luciferin-H EGE luminescence; active compounds read high; 0 = fully inhibited enzyme, 1 = untreated enzyme | activation factor at 5 µM | 96,000 tested, under 10 active | AID 1025;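 active = activation factor of at least 2 at 5 µM in the primary screen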
PostGolgi ctrl = yeast control strain growth, post-Golgi counter-screen. efflux-deficient yeast background strain, growth absorbance A615, 16 h. inhibition, % at 10 µM. 98,000 tested, 5% active
Large screens that a line does not name were inactive. An excerpt weighted towards active compounds, which were near 32% of everything screened. Rule as the data show it, unless noted: active = inhibition above about 30%; inactive = the rest.

CC(CCc1ccco1)NC(=O)CSc1cc(=O)n(C)c2ccccc12 (stereo not drawn)	none
COC(=O)c1ccc(N2CCN(S(=O)(=O)c3ccc4ccccc4c3)CC2)c([N+](=O)[O-])c1	none
O=C(O)C1CCCN1S(=O)(=O)c1cc(Cl)ccc1Cl (stereo not drawn)	CYP2C9 act 2.2
COCC(=O)N(Cc1ccc(OC)cc1)Cc1nc2ccccc2c(=O)[nH]1	none
COc1cc(OC)nc(Oc2ccccc2C(=O)Oc2ccc(C)cc2)n1	none (no result: CYP2C19 inhib, CYP2C9 inhib, CYP2C9 act, CYP2C19 activ)
Cc1noc(C)c1S(=O)(=O)N1CCCC(C(=O)N2CCN(C3CCCCC3)CC2)C1 (stereo not drawn)	none
CCc1ccc(NC(=O)CSc2nnc(-c3cccs3)n2CC)cc1	CYP2C9 inhib 52.5
CC(=O)Nc1cccc(NC(=O)C2CC(=O)N(c3ccc(C)cc3)C2)c1 (stereo not drawn)	CYP2C19 inhib 72, CYP2C9 inhib 68
COC(=O)c1cc(OC)c(OC)cc1NC(=S)N1CCN(c2ccccc2)CC1	CYP2C19 inhib 100, CYP2C9 inhib 54
O=C(NNC(=O)c1cc(-c2ccc(Cl)cc2Cl)nc2ccccc12)Nc1ccccc1	none
O=c1oc(-c2ccccc2Cl)nc2ccsc12	CYP2C19 inhib 77.4
CCCCOC(=O)C1C2C=CC3(CN(CCc4ccccc4)C(=O)C13)O2 (stereo not drawn)	none (no result: CYP2C19 inhib, CYP2C9 inhib, CYP2C9 act, CYP2C19 activ)
Cc1c(Cl)cccc1-n1c(SCC(=O)N(C)Cc2ccccc2)nnc1-c1ccncc1	CYP2C19 inhib 90, CYP2C9 inhib 83
CCOc1ccc(N2CC(C(=O)Nc3ccccc3F)CC2=O)cc1 (stereo not drawn)	CYP2C9 inhib 68
Cc1ccccc1NC(=O)CSc1nnc(-c2ccoc2C)n1CCc1ccccc1	none
COc1ccc(-n2nc3cc(C)c(N)c(Br)c3n2)cc1	none
Cn1c2ccccc2c2ncn(CCCN3CCOCC3)c(=O)c21	none
CCCCNC(=O)CCCn1c(=O)c2ccccc2n(CC(=O)NCCC2=CCCCC2)c1=O	CYP2C19 inhib 67, CYP2C9 inhib 72
O=C(CCn1nc(-c2ccccc2)c2ccccc2c1=O)N1CCN(c2ccccc2)CC1	CYP2C19 inhib 90, CYP2C9 inhib 85
Cc1nc2ccc(NC(=O)c3cccc(S(=O)(=O)N4CC(C)OC(C)C4)c3)cc2s1 (stereo not drawn)	CYP2C19 inhib 71, CYP2C9 inhib 66
CS(=O)(=O)N(CC(=O)N1CCN(Cc2ccc3c(c2)OCO3)CC1)Cc1ccc(Cl)cc1	CYP2C9 inhib 62
CCc1oc2c(C)c(O)ccc2c(=O)c1-c1ccc2ccccc2n1	none
CCN(CC)CCNC(=O)COc1ccc(Cl)cc1Cl	none
O=C(NCC1CCN(c2ccc(S(=O)(=O)N3CCOCC3)cc2)CC1)c1ccc(Cl)cc1	none
Cc1ccc(-c2nn(CC(N)=O)c(=O)c3ccccc23)cc1S(=O)(=O)N(C)C	CYP2C9 inhib 59
COc1ccc(OC)c(C2C(C(=O)N(C)C)=C(C)Nc3nc4ccccc4n32)c1 (stereo not drawn)	none
COC(=O)/C(=C/c1c[nH]c2ccccc12)[N+](=O)[O-]	none
O=C(CCC(=O)OCc1ccc(C(=O)Oc2ccccc2)cc1)Nc1cccc2ccccc12	none
O=C(CN(Cc1ccccc1F)C(=O)c1ccco1)NCc1ccc(F)cc1	none
CCOc1ccc(NC(=O)c2cc3n(n2)C(C(F)(F)F)CC(c2ccco2)N3)cc1 (stereo not drawn)	none
COc1ccc(CCNC(=O)COc2ccc(S(=O)(=O)N3CCOCC3)cc2)cc1OC	CYP2C9 inhib 50.3
O=C(COc1c(Br)cc(Br)c2cccnc12)N1CCc2ccccc2C1	PostGolgi ctrl 67
CCc1ccc2c(c1)/C(=N/N(C)C(=S)NC)C(=O)N2	CYP2C19 inhib 52
O=C(CN1C(=O)c2ccccc2C1=O)NCc1ccccn1	none
COc1ccc(CNC(=O)C(c2ccc(C)cc2)N(Cc2cccs2)C(=O)c2ccc3c(c2)OCCO3)cc1 (stereo not drawn)	CYP2C19 inhib 66
Cc1cc(C(=O)CN(Cc2ccc(F)cc2)S(=O)(=O)c2ccc3c(c2)OCCO3)c(C)n1C	CYP2C19 inhib 60, CYP2C9 inhib 66
CC(C)OC(=O)CSc1nnc(-c2ccccc2)n1N	CYP2C19 inhib 60
CNC(=O)CC(C(=O)O)c1ccc(OCC(C)C)cc1 (stereo not drawn)	none
CCc1ccccc1NC(=O)C(Cc1cccc(OC)c1OC)c1nn[nH]n1 (stereo not drawn)	CYP2C9 inhib 50
O=C(Cn1cc(C(=O)c2ccco2)c2ccccc21)NC1CCCC1	none
COc1cccc2cc(-c3nnc(SCC(=O)Nc4cc(C(F)(F)F)ccc4Cl)n3N)oc12	none
COC(=O)Cn1nc(-c2ccccc2)c2ccccc21	PostGolgi ctrl 31 (no result: CYP2C19 inhib, CYP2C9 inhib, CYP2C9 act, CYP2C19 activ)
CC(NC(=O)COC(=O)c1cn(-c2ccccc2)nc1-c1cccs1)c1ccccc1 (stereo not drawn)	CYP2C9 inhib 67
CC(C)(C)n1nnnc1CN(Cc1cccnc1)Cc1ccccc1Cl	CYP2C19 inhib 88, PostGolgi yeast 50
O=C(CS(=O)(=O)c1cn(Cc2ccc(Cl)cc2)c2ccccc12)N1CCCCC1	none
COc1ccc(N2CCN(Cc3nc4c(c(=O)[nH]c(=O)n4C)n3CC(C)=O)CC2)cc1	none (no result: CYP2C19 inhib, CYP2C9 inhib, CYP2C9 act, CYP2C19 activ)
CSC1=NCCN1C(=O)c1ccc(S(=O)(=O)N(C)C)cc1	none
CCc1c(C)nc(N)nc1OCC(F)(F)C(F)F	none
COc1cc(/C=C/C(=O)Nc2ccccc2C(F)(F)F)cc(OC)c1OC	none
Cc1n[nH]c(C)c1S(=O)(=O)NCCc1ccc(Cl)cc1	none
CCCn1c2ccccc2c2nnc(SCC(=O)Nc3cc(C)on3)nc21	none
CCOC(=O)N1CCN(C(=O)CSCc2ccc(Cl)cc2)CC1	PostGolgi ctrl 35.9 (no result: CYP2C19 inhib, CYP2C9 inhib, CYP2C9 act, CYP2C19 activ)
O=C(c1cn(-c2ccccc2)nc1-c1cccs1)N1CCN(c2ccc(F)cc2)CC1	CYP2C19 inhib 84, CYP2C9 inhib 74, PostGolgi ctrl 48
O=S(=O)(c1cc(Cl)ccc1Cl)N1CCCC1	CYP2C19 inhib 56, CYP2C9 act 3.5
O=C(Oc1ccccc1)c1cccc(N2C(=O)CCC2=O)c1	CYP2C19 inhib 66, CYP2C9 inhib 51
COc1ccc(C2C(C(=O)NCCN3CCOCC3)c3ccccc3C(=O)N2C)cc1OC (stereo not drawn)	none
O=C(CN1C(=O)CSC1=O)Nc1ccccc1F	none
N#Cc1cnn(Cc2ccc(Cl)cc2)c1N	CYP2C19 inhib 55
O=C(Nc1ccc2c(c1)OCO2)c1cccc(Cl)c1	CYP2C19 inhib 70
Cc1c(NC(=O)CSc2ccc(Cl)cc2)cccc1-c1nc2ncccc2o1	CYP2C9 inhib 92
CCOC(=O)c1c(NC(=S)NC(=O)c2ccc(Cn3cc(Cl)cn3)o2)sc2c1CCCCC2	none
C=CCn1c(-c2ccc(S(=O)(=O)N3CCOCC3)cc2)csc1=Nc1ccccc1	none
COc1cccc(OC)c1C(=O)N1CCN(c2ccccn2)CC1	none

Source: PubChem (several laboratories)
